Screens as filed in PubChem.
PNC inhibitor: inhibitors of perinucleolar compartment assembly; activity change (PNC), negative = inhibition, % at 10 µM; 140,000 tested, 3.1% active; PC3M PTB-GFP, PNC prevalence imaging, 16 h; hits give low values;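 active means readout at or below -70, meaning at least 70% loss of cells showing the perinucleolar compartment, a nuclear body marking cancer cells; inconclusive means readout between -30 and a set limit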;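 further: plate controls were DMSO wells for no effect and camptothecin positive control wells for full effect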
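Read-out is percentage of cells bearing a perinucleolar compartment, from automated 20x imaging of fixed, Hoechst-stained PC3M PTB-GFP cells. Cells were seeded 4 h, then exposed 16 h to compound (23 nl of library stock) in duplicate plates.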
HTT ATP protect: Huntington cell model cytoprotection by ATP luminescence; PC12 HTT-Q103 induced, cytoprotection, ATP luminescence, 40 h; Potency, µM (titrated, usually from 56.4 µM), for inactives: cytoprotection (ATP increase), usual class: activators; 230,000 tested, 0.14% active; further: potency means the concentration at half of the fitted maximal effect; % of control where 0% means no effect; nearly all actives have a fitted effect of over 45% in size
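Rat PC12, Q103 Htt exon1-GFP fusion, ecdysone promoter; tebufenozide inducer 100 nM final; compound titration; qHTS, 1500 cells/well; ATPlite luminescent read.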
ALDH1A1 block: ALDH1A1 (human) enzyme inhibition | Purified ALDH1A1, NADH fluorescence, propionaldehyde substrate | 220,000 tested, 7.3% active | Potency, µM (titrated, usually from 75.3 µM), without a hit: top-dose activity, negative = inhibition, hits mostly inhibitors | P00352; active means well fitted inhibition curve with a large enough effect, not every such curve was filed as active; inconclusive means small, poorly fitted or top-dose-only effect, or another doubt; inactive means no such curve, though single readings can be large or run the other way;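 further: potency means the concentration at half of the fitted maximal effect; plate controls were no enzyme wells and a reference inhibitor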
Target sequence (P00352 whole entry, looked up): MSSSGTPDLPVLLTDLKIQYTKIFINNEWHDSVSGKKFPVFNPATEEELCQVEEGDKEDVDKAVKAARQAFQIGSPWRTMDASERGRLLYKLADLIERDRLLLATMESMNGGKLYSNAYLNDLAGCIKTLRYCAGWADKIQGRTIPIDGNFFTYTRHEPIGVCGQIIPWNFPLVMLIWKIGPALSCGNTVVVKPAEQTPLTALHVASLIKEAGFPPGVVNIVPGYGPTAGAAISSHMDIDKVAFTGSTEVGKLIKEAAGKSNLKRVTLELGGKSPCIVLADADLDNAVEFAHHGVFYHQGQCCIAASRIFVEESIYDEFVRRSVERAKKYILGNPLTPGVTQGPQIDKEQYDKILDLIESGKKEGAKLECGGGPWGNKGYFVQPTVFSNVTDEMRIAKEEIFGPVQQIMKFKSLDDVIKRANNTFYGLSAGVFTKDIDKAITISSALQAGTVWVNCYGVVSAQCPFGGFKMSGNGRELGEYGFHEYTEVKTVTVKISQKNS
HPGD block: HPGD (human) dehydrogenase inhibition. P15428. purified HPGD, NADH fluorescence kinetic, PGE2 substrate. Potency, µM, for inactives: top-dose activity change, negative = inhibition, usual class: inhibitors. 150,000 tested, 4.3% active. AID 894; active means well fitted inhibition curve with a large enough effect, not every such curve was filed as active; inconclusive means small, poorly fitted or top-dose-only effect, or another doubt; inactive means no such curve, though single readings can be large or run the other way; further: potency means the concentration at half of the fitted maximal effect; on the % scale 0 is the no-effect control and ±100 the full control effect
Target sequence (P15428 whole entry, looked up): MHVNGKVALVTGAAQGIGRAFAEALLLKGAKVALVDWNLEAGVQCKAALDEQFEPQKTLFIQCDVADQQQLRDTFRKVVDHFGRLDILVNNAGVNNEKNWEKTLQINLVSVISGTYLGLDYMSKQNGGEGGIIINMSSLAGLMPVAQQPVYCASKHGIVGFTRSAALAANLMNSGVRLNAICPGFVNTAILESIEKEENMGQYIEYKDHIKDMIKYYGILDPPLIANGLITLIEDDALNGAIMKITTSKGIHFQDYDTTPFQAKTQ
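20 nM HPGD preincubated 15 min at room temperature with compound in 50 mM Tris-HCl pH 8, 0.01% Tween 20. Started with 1 mM NAD+ and 30 uM prostaglandin E2; NADH fluorescence (360/450 nm) read 5 times over 30-s intervals, last minus first.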
GoLoco inh red: blocks human Gai1 binding to RGS12 GoLoco peptide, red readout | Potency, µM (titrated, usually from 61.6 µM), without a hit: at the top dose activity, negative = inhibition, most hits filed as inhibitors | AID 880 | P63096 | Gai1:RGS12 GoLoco peptide FP, rhodamine, 10 min | 230,000 tested, 0.44% active; active means well fitted inhibition curve with a large enough effect, not every such curve was filed as active; inactive means no such curve, though single readings can be large or run the other way; further: potency means the concentration at half of the fitted maximal effect; on the % scale 0 is the no-effect control and ±100 the full control effect; nearly all actives have a fitted effect of over 30% in size
HttQ103 aggreg: mutant huntingtin aggregation inhibition | Potency, µM (highest dose often 46.1 µM), for inactives: top-dose activity change, negative = inhibition, usual class: inhibitors | PC12 HttQ103-GFP aggregates, Acumen cytometry, 40 h | 220,000 tested, 1.1% active; further: potency means the concentration at half of the fitted maximal effect; on the % scale 0 is the no-effect control and ±100 the full control effect; nearly all actives have a fitted effect of over 60% in size
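Ecdysone-promoter PC12 model expressing HTT exon 1 Q103 fused to GFP, induced by tebufenozide at 100 nM final. Compounds titrated; aggregates sized 1–25 µm scored on a 488 nm laser cytometer.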
* = called active by the depositor; ? = inconclusive; / = no result given; ! = a repeat was not active; [ ] = remark or other dose. Sampled rows, rich in hits. Any-hit rate of the full collection: about 11%. Unless noted, the call rests on the fitted dose curve; in most records, active means well fitted curve in the direction sought with a large enough effect; inconclusive means small, poorly fitted or top-dose-only effect, or another doubt; inactive means no such curve, though single readings can be large; an effect the other way counts as inactive or inconclusive.

SMILES	PNC inhibitor	HTT ATP protect	ALDH1A1 block	HPGD block	GoLoco inh red	HttQ103 aggreg
COC(=O)[C@@]1(Cc2ccccc2)[C@H]2c3cc(C(=O)N4CCCC4)n(Cc4c(CO)[nH]cc(C)c4=O)c3C[C@H]2CN1C(=O)c1ccccc1	/	-14%	-2%	-21%	-2%	/
COc1ccc(NC(=O)c2cccc(OS(=O)(=O)N(C)C)c2)cc1	/	-17%	4µM*	/	0%	-6%
NC(=O)Cc1nc(-c2ccc(Br)cc2)cs1	44	2%[10 µM]	10%	-11%	1%	5%
Cc1ccc(C(=O)COC(=O)c2cnccn2)cc1	-102*	-8%	3%	-9%	-8%	2%
Cc1ccc(S(=O)(=O)N2CCN(C(=O)N(C)C)CC2)cc1	/	4%[10 µM]	-10%	/	9%	-1%[9.22 µM]
CN(CC(=O)Nc1ccc(F)cc1)CC(=O)Nc1ccc(F)c(F)c1F	/	7%	3%	/	10%	13%
Cc1nc(CS(=O)(=O)c2ccc(Cl)cc2)sc1C(=O)O	/	2%[10 µM]	17%	/	4%	0%[9.22 µM]
CCOCCN(C(=O)c1ccccc1Cl)c1cccc(C)c1C	/	11%[10 µM]	/	/	-10%	5%[9.22 µM]
CCOC(=O)CCCCC(=O)c1[nH]c(=O)[nH]c1CSc1nnc2c3cc(Br)ccc3n(C)c2n1	/	18%[10 µM]	0.63µM*	/	1%	10%
O=C(c1cccc(Cl)c1)N1CCCC(C(=O)N2CCCCCC2)C1 (stereo not given)	15	-4%[0.04 µM]	?	-15%	-7%	15%
Cc1cc(C)c2c(c1)[C@@H]1C=CC[C@@H]1[C@H](c1ccc(S(=O)(=O)N3CCOCC3)cc1)N2	-81*	/	25µM*	25µM*	15%	?
CSc1ccc(C(=S)N2CCN(C)CC2)cc1	34	2%[10 µM]	32µM*	28µM*	-5%	4%
COc1cc(/C=C/C(=O)/C=C(O)/C=C/c2ccc(O)c(OC)c2)ccc1O	/	?	-4%	22µM*!	15%	5%
Cc1cc(C)n2nc(C(=O)Nc3ccc4c(c3)OCO4)nc2n1	-3	12%[1.9 µM]	?	20µM*	-2%	14%
Cc1c(NC(=O)COC(=O)c2ccc[nH]c2=O)c(=O)n(-c2ccccc2)n1C	-4	7%[10 µM]	-5%	-10%	2%	-11%
O=C(O)c1ccccc1C(=O)NNc1ccc(F)cc1	60	-9%	7.9µM*	?	-19%	3%
CC(C)C(=O)N(c1ccc2oc(=O)sc2c1)S(=O)(=O)c1cccs1	7	13µM*	?	-26%	-7%	/
CC(=O)NC1C(=O)N=C(SCC(=O)Nc2cccc(Cl)c2)NC1=O (stereo not given)	/	7%	28µM*	/	-8%	11%
O=C(NC(=S)Nc1ccc(Cc2ccncc2)cc1)c1ccccc1	90	-17%[10 µM]	18µM*	?	5%	13%
O=C(CCc1ccc(S(=O)(=O)N2CCOCC2)cc1)Nc1nc(COc2ccccc2)cs1	?	-36%	-1%	-15%	6%	?
CCOC(=O)c1c(/N=C/c2cc([N+](=O)[O-])ccc2O)sc(C)c1C	-12	8%[10 µM]	20µM*	-11%	93%	?
CCOC(=O)/C(C#N)=C/c1c(N2CCN(Cc3ccc4c(c3)OCO4)CC2)nc2c(C)cccn2c1=O	/	-9%[10 µM]	0.71µM*	/	21%	-18%[9.22 µM]
CC1CCC(NC(=S)NCCN(C)C)CC1 (stereo not given)	/	-16%	1.6µM*	/	-5%	12%
CCOC(=O)c1c(N)sc2c1CCSC2	7	-22%	13µM*	-22%	24%	-5%[9.22 µM]
Cc1n[nH]c(=O)[nH]c1=O	/	7%[40.3 µM]	11%[20.9 µM]	-5%	-3%[21.6 µM]	/
SMILES	PNC inhibitor	HTT ATP protect	ALDH1A1 block	HPGD block	GoLoco inh red	HttQ103 aggreg
O=C(NC1CC1)C1=C[C@@H](c2coc3ccccc3c2=O)C[C@@H](OCCCCO)O1	/	-3%[10 µM]	/	/	8%	-24%[9.22 µM]
COC(=O)N1CCC2(CCCN(C(=O)Nc3ccc(OC)cc3)C2)CC1	/	16%	3%	1%	-1%	/
COc1ccc(CC(=O)n2nc(-c3ccccc3)nc2NCc2ccco2)cc1	2	10%[10 µM]	-2%	-13%	-6%	-10%
CCOc1ccc(NC(=S)N(CCN2CCOCC2)Cc2ccc3c(c2)CCCN3CC)cc1	/	-9%	13µM*	/	12%	3%
COc1ccc(CNC(=O)c2c(C)nc3ccccn23)cc1	-16	22%[10 µM]	-1%	-16%	3%	25µM*
Fc1ccc(CNC(=S)Nc2ccc(Cl)cc2)cc1	23	-8%	2%	-15%	10%	-24%
CCOc1ccc(-n2c(-c3ccc(Br)cc3)c[n+]3c2CCCCC3)cc1	/	-93%	3%	/	5%	?
COc1ccc(COC(=O)N/N=C2/C[C@@H](O)[C@@H](O)[C@@H]3[C@@H]4C(=O)N(Cc5ccccc5)C(=O)[C@H]4CC[C@@H]23)cc1	/	-7%[10 µM]	9%[13.5 µM]	/	/	/
COCCn1c(=O)c(-c2cc(F)cc(F)c2)nc2cnc(Oc3ccccc3)nc21	/	-5%	?	?	12%	/
C=CCOC(=O)N[C@H](/C(C(=O)OC)=C(\C)NCc1ccccc1)c1cccc(C(F)(F)F)c1	/	?	0%	-3%	3%	/
O=C(CN1C(=O)C2CC=CCC2C1=O)N1CCN(c2ccc([N+](=O)[O-])cc2)CC1 (stereo not given)	/	5%[10 µM]	25µM*	/	20%	5%[9.22 µM]
CCC1(C)N([O-])C(C)=C(c2ccccc2)[N+]1=O (stereo not given)	-88*	7%	6%	1%	-7%	-8%
CC/C(=N\NC(=O)c1ccc(N(C)C)cc1)c1ccccc1	32	/	28µM*	-19%	-6%	-25%
Cc1ccc(S(=O)(=O)NC2CCC(C(=O)O)CC2)cc1 (stereo not given)	-103*	8%	?	0%	5%	-6%
COc1cc2c(cc1OC)CN(CC(=O)Nc1ccc(C)cc1)CC2	-89*	-39%	?	-15%	1%	5%
CC(=O)c1cc(NC(=O)c2ccc(C)cc2)c(=O)oc1C	/	-113%	22µM*	/	-14%	?
COc1ccc(-c2noc(-c3ccccc3F)n2)cc1	5	-18%	-7%	-23%	11%	-10%
Cc1ccc2ccc(C(Nc3ccccn3)c3ccccc3)c(O)c2n1 (stereo not given)	-82*	-34%	-14%	-13%	0%	?
O=C(N/N=C/c1ccc[nH]1)c1cc(-c2cccs2)nc2ccccc12	/	9%	16µM*	/	26%	-11%
COc1ccc(-c2noc(CCC(=O)NCC3CCCO3)n2)cc1 (stereo not given)	/	2%[10 µM]	/	/	4%	5%[9.22 µM]
COc1ccc(C(=S)N2CCCC2)cc1OC	68	-7%	10%	-15%	2%	-5%
O=[N+]([O-])c1cccc(/C([O-])=C(/C(=S)Nc2cccc3ccccc23)[n+]2ccccc2)c1	0	-28%[10 µM]	2%	?	-2%	-9%
O=C(O)/C(=C\c1ccncc1)c1cccc2ccccc12	/	0%[10 µM]	0%[13.5 µM]	-6%	7%[14.2 µM]	/
